# TIM10 inh: inhibits growth of TIM10 yeast strain. S. cerevisiae TIM10 strain growth, BacTiter-Glo luminescence, 24 h. inhibition, % at 10 µM. 330,000 compounds, 1.4% hits;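 active = inhibition of 40% or more at the single tested concentration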;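 note: wild-type TIM10 isogenic control strain grown at permissive 25 °C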
# tim10-1 inh: growth inhibitors of tim10-1 mutant yeast; S. cerevisiae tim10-1 ts strain growth, BacTiter-Glo, 24 h; inhibition, % at 20 µM; 330,000 compounds, 2.2% hits;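 active = inhibition of at least 40%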;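 note: mutant grown at 25 °C; 0% = DMSO wells with yeast and 100% = wells holding no yeast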
# V-ATPase pHluor: alters yeast V-ATPase proton transport. S. cerevisiae, pHLuorin cytosolic pH fluorescence. 350,000 compounds, 0.37% hits. response, % at 10 µM; in the data active = response mostly above about 7.3%, no sharp cut-off; inactive = mostly below about 5.4%; note: actives read high
# PfHsp90 yeast 2: inhibits growth of yeast expressing Plasmodium falciparum Hsp90; S. cerevisiae expressing PfHsp90, BacTiter-Glo ATP, 48 h; yeast lacking PDR1 and PDR3 efflux regulators; inhibition, % at 9.4 µM; 310,000 compounds, 0.32% hits; AID 504621;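 active = every replicate shows inhibition above about 80%, whatever the replicate mean, limit read from the data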;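 note: 0% = DMSO neutral controls and 100% = 20 µM radicicol positive controls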
# tim23-1 inh: inhibits growth of tim23-1 mutant yeast; inhibition, % at 20 µM; 330,000 compounds, 1.3% hits; S. cerevisiae tim23-1 growth, BacTiter-Glo luminescence, 24 h;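 active = growth inhibition of the mutant yeast at or above 50%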;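 note: temperature-sensitive mutant grown at 25 °C; plate controls were DMSO-treated mutant yeast for no effect and medium wells lacking yeast for full effect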
# tim23-1 confirm: tim23-1 yeast growth inhibition, confirmed | shares compounds with tim23-1 inh | S. cerevisiae tim23-1 growth, BacTiter-Glo luminescence, 24 h | inhibition, % at 20 µM | 4,400 compounds, 83% hits | AID 463218;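 active = inhibition above about 39% in either of two replicate wells at 20 µM, limit read from the data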;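 note: temperature-sensitive tim23-1 mutant grown at 25 °C; 0% = DMSO wells with yeast and 100% = medium wells without yeast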
# Starred values were filed as active, the others as inactive; / = not tested or not shown. Sampled rows, rich in hits. Any-hit rate of the full collection: about 3.7%.
SMILES,TIM10 inh,tim10-1 inh,V-ATPase pHluor,PfHsp90 yeast 2,tim23-1 inh,tim23-1 confirm
CCC(C)(C)c1ccc(OCCCC[n+]2cccc(C)c2C)c(C(C)(C)CC)c1,34,-8,7,110*,59*,36*
CC1CCN(c2nc(N(C)c3ccccc3)nc(N)c2[N+](=O)[O-])CC1,6,-13,-3,-5,32,/
CCC(=O)NC(c1ccc(C)cc1)c1ccc2cccnc2c1O (stereo not given),2,1,1,112*,62*,58*
CC(NCC(O)COCCC12CC3CC(CC(C3)C1)C2)c1ccccc1 (stereo not given),27,-2,0,1,-5,/
COc1cc(/C=N/NC(=O)CN2CCCCC2)ccc1OCc1ccc(Br)cc1,19,21,2,-9,17,/
CCCC(=O)NC(c1ccc(C(C)C)cc1)c1ccc2cccnc2c1O (stereo not given),-23,-17,4,-32,57*,63*
Oc1ccc(Br)cc1-c1cc(-c2ccc(Cl)cc2)n[nH]1,16,36,5,11,15,/
C[C@H](CO)N1C[C@H](C)[C@@H](CN(C)C(=O)Nc2ccc3c(c2)OCO3)Oc2ccc(NS(=O)(=O)c3cn(C)cn3)cc2C1=O,-3,11,-5,-1,14,/
Cc1cccc(-n2c(SCC(N)=O)nc3c(c2=O)C2(CCCC2)Cc2ccccc2-3)c1,38,25,1,-4,54*,47*
Nc1ncnc(Nc2cccc(C(F)(F)F)c2)n1,-6,8,0,42,-4,/
Cc1ccccc1Nc1scc(-c2ccc(Cl)cc2)[n+]1-c1ccccc1C,/,/,7,/,/,/
CCc1ccc2oc(C(=O)N3CCN(c4ccc(OC)cc4)CC3)cc(=O)c2c1,19,5,-4,12,21,/
c1cc2cc(-c3c(-c4ccc5c(c4)OCO5)noc3-c3ccsc3)ccc2[nH]1,13,29,-1,3,20,/
CC(C)c1ccc(NC(=S)NCCc2c[nH]c3ccccc23)cc1,15,37,1,-13,52*,37
COCCOC(=O)c1[nH]c2c(c1C)C(=O)C(C(=O)OC)C(C)C2 (stereo not given),1,-8,5,1,7,/
O=C(Cc1ccccc1)NNC(=O)Nc1cccc(Cl)c1,9,-4,-3,2,51*,11
COc1ccc(N(C)S(=O)(=O)c2cccc(C(=O)NCc3ccc(C)cc3)c2)cc1,21,22,1,/,45,/
NS(=O)(=O)c1ccc(N2N=C(c3ccccc3)CC2c2cccc(Br)c2)cc1 (stereo not given),13,35,-2,19,52*,33
COC(=O)c1ccc(-c2ccc(C(c3c(C)[nH][nH]c3=O)c3c(C)[nH][nH]c3=O)o2)cc1,-6,0,0,7,57*,37*
O=C(CSc1nc2ccccc2c(=O)n1CCCO)Nc1ccc2c(c1)OCCO2,-5,0,16,-26,17,/
COc1ccc(OCC(=O)NC2CCCN(Cc3ccc(Cl)cc3)C2)cc1 (stereo not given),5,16,5,-5,9,/
CCCSC1=C(C#N)C(c2ccccc2C)CC(=O)N1 (stereo not given),17,27,-1,/,51*,44*
CCc1ccc(NC(=S)/N=C(\N)Nc2nc(C)c3cc(CC)ccc3n2)cc1,14,28,1,2,8,/
O=[N+]([O-])c1cc(Br)c(Nc2ccccc2)c([N+](=O)[O-])c1,7,21,-3,120*,54*,-22
O=C(Nc1ccc(NC(=O)C2CC2)cn1)c1ccccc1,5,5,7,-20,18,/
SMILES,TIM10 inh,tim10-1 inh,V-ATPase pHluor,PfHsp90 yeast 2,tim23-1 inh,tim23-1 confirm
O=[N+]([O-])c1ccc(CNc2ccc(F)cc2)s1,36,33,2,3,51*,46*
CCCC(O)(c1ccc(Cl)cc1)C(CN1CCOCC1)c1ccc(Cl)cc1 (stereo not given),29,-3,4,-9,57*,-9
O=C(Nc1cccc(F)c1)N1CC=C(c2ccc(Cl)cc2)CC1,37,37,0,10,59*,72*
Cc1ccccc1N(C(=O)c1ccccn1)C(C(=O)NCc1ccccc1)c1cccnc1 (stereo not given),10,-14,-1,-82,7,/
CN1CCSc2ccc(C(=O)NCc3cccc(Br)c3)cc21,28,37,-1,12,53*,50*
O=C1/C(=C\c2ccc(O)cc2)SC(=S)N1Cc1ccccc1,19,-13,-1,49,55*,14
O=c1[nH]c(NCCO)nc2c1C1(CCCCC1)Cc1ccccc1-2,18,39,1,1,34,/
Cc1ccc(S(=O)(=O)N2CCCCC2)cc1NC(=O)CSc1nc(N)cc(=O)[nH]1,3,-5,-4,-8,10,/
COc1ccc2c(c1)C(=O)N(c1ccc(C)cc1C)C(=O)C2(C)C,36,33,1,-10,55*,57*
Cn1c(=O)c2c(nc(CN3CCc4ccccc4C3)n2Cc2cccc(Cl)c2)n(C)c1=O,36,37,-1,-1,51*,54*
O=C(C(Cc1ccccc1)n1cccc1)N1CCN(c2ccccc2)CC1 (stereo not given),12,17,-4,-12,55*,31
Nc1ncnc2c1ncn2[C@@H]1O[C@H](CO)C[C@H]1O,-6,26,-2,9,60*,65*
O=C1[C@H]2[C@@H](c3ccc(C(F)(F)F)cc3)N[C@]3(CCCN(Cc4ccco4)C3=O)[C@H]2C(=O)N1Cc1ccccc1,/,/,0,/,/,/
CC(C)=CCN1CCN(Cc2nc(-c3ccccc3)cs2)CC1CCO (stereo not given),5,-3,1,-10,0,/
CC1N(C(=O)N2CCOCC2)CCN1S(=O)(=O)c1ccc(Cl)cc1 (stereo not given),7,-10,-3,-41,7,/
CCCCCCCCN1[C@@H](CC(=O)O)c2cc(C(F)(F)F)ccc2S1(=O)=O,20,29,0,-20,18,/
COc1ccc(CN2CCCN(S(=O)(=O)c3ccc(Br)cc3)CC2)cc1,-62,-27,-3,0,24,/
CCOc1ccccc1NC(=O)C(=O)N/N=C/c1cc(Br)ccc1O,18,25,-3,-7,59*,51*
c1ccc(CSc2ccc(-c3cccnc3)nn2)cc1,15,3,-4,/,12,/
Cc1nc(SCc2nc3ccc(Cl)cc3[nH]2)c2oc3ccccc3c2n1,-1,21,-1,4,45,/
CCN(CC)S(=O)(=O)c1csc(C(=O)NC2CCCCC2)c1,-15,-3,0,/,96*,17
Cc1ccc(-c2nn3c(C)nnc3c3ccccc23)cc1S(=O)(=O)NCCO,1,2,0,-19,15,/
O=C(CS(=O)(=O)c1ccccc1)NCc1ccc(Cl)cc1,5,8,-5,-27,8,/
CCCc1[nH][nH]c(=O)c1C(c1ccc(Br)cc1)C(C#N)C#N (stereo not given),35,33,3,6,59*,35
Cc1cccc(/C=N/NC(=O)c2c(-c3ccccc3)noc2C)c1O,33,24,3,-21,53*,51*
CC(C)C(NC(=O)c1c(F)cccc1F)C(=O)N1CCN(S(=O)(=O)/C=C/c2ccccc2)CC1 (stereo not given),14,17,5,-12,17,/
CC(=O)c1cccc(NC(=O)NCc2ccc3c(c2)OCO3)c1,-2,8,6,-34,11,/
